Source: PubChem BioAssay (Broad Institute)
PD-1 reversal: activators reversing PD-1 mediated T-cell inhibition; 29,000 tested, under 10 active; activation, % (no concentration beside the values); primary human CD4 T cells, PD-L1 beads, CellTiter-Glo 96 h; call rule not given here;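 further: 0% = median vehicle wells and 100% = positive control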
NOMO-1 viab: STK33 inhibitor candidate reducing NOMO-1 cell viability | NOMO-1 AML viability, CellTiter-Glo luminescence, 72 h | inhibition, % (no concentration beside the values) | 7.5% of 37,000 active; in the data active means inhibition above about 80%; inconclusive means no clear call, values can overlap the other calls
STK33 kin inh: inhibitors of human STK33 kinase. 0.44% of 27,000 active. inhibition, % at 12.5 µM. AID 2322. Q9BYT3. ADP-Glo luminescence, MBP substrate; in the data active means inhibition above about 20%; inconclusive means no clear call, values can overlap the other calls
Target sequence (Q9BYT3 whole entry, looked up): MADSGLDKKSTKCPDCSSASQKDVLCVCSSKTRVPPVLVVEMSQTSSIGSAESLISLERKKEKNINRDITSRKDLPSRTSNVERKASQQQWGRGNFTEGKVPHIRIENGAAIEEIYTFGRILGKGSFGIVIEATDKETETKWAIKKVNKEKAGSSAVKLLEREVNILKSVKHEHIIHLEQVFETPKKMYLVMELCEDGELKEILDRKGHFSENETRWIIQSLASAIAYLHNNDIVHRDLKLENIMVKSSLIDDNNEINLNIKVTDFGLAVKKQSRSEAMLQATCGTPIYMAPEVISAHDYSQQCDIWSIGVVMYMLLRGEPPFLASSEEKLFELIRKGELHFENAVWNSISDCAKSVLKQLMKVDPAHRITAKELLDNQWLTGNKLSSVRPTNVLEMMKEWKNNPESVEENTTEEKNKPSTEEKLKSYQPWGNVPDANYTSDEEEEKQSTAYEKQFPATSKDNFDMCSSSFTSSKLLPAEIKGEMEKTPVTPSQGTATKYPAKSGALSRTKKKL
* hit, by the source's call; ? = inconclusive; nt = no result shown. The entries come from a sample that favours hits as a whole.

SMILES | PD-1 reversal | NOMO-1 viab | STK33 kin inh
COc1ccc(CN(C)C[C@@H]2Oc3ccc(NC(=O)Nc4ccc(C(F)(F)F)cc4)cc3CC(=O)N([C@@H](C)CO)C[C@@H]2C)cc1 | nt | 17 | -2
COc1ccc(S(=O)(=O)Nc2ccc3c(c2)C(=O)N([C@H](C)CO)C[C@@H](C)[C@H](CN(C)Cc2ccc(-c4ccccc4)cc2)O3)cc1 | 2 | 17 | -6
C[C@@H]1CN([C@H](C)CO)C(=O)c2cc(NC(=O)c3ccncc3)ccc2O[C@@H]1CN(C)Cc1ccc(C(=O)Nc2ccccc2N)cc1 | -3 | ? | nt
COc1ccc(OC)c(NC(=O)CN(c2cc(C(F)(F)F)ccc2Cl)S(C)(=O)=O)c1 | -1 | 6 | 0
COc1ccc(C2=CC(c3ccccc3)c3ccccc3O2)cc1OC (stereo not given) | 1 | -5 | nt
COc1ccc(CN(C)C[C@H]2Oc3ccc(NS(=O)(=O)c4ccc(OC)cc4)cc3C(=O)N([C@@H](C)CO)C[C@H]2C)cc1 | 2 | 26 | nt
C[C@@H]1CCCCO[C@H](CN(C)C(=O)Nc2ccc3c(c2)OCO3)[C@@H](C)CN([C@H](C)CO)C(=O)c2cc(NC(=O)Nc3ccc(F)cc3)ccc2O1 | nt | 5 | -4
Cc1ccc(-c2cc(C(=O)Nc3sc(C)c(-c4ccccc4)c3C(N)=O)c3ccccc3n2)o1 | nt | 62 | -1
COc1ccc(S(=O)(=O)Nc2ccc3c(c2)C(=O)N([C@H](C)CO)C[C@@H](C)[C@@H](CN(C)Cc2ccc(-c4ccccc4)cc2)O3)cc1 | 0 | 77 | nt
COc1cc2c(c(OC)c1OC)C[C@H]1COC(=O)[C@@H]1Cc1c-2cc(OC)c(OC)c1OC | nt | nt | -2
CC1CC[C@@]2(OC1)O[C@H]1CC3C4CC=C5C[C@@H](O[C@@H]6O[C@H](CO)[C@@H](O[C@@H]7O[C@@H](C)[C@H](O)[C@@H](O)[C@H]7O)[C@H](O)[C@H]6O[C@@H]6O[C@@H](C)[C@H](O)[C@@H](O)[C@H]6O)CC[C@]5(C)C4CC[C@]3(C)[C@@]1(O)[C@@H]2C (stereo not given in full) | -15 | 119* | -9
COc1ccc(CN(CCN(C)C)c2ccccn2)cc1 | nt | 26 | -2
C[C@@H]1CN([C@@H](C)CO)C(=O)c2cccc(NC(=O)NC3CCCCC3)c2O[C@H]1CN(C)Cc1ccc(C(=O)O)cc1 | -1 | -12 | nt
Cc1noc(C)c1NC(=O)N(C)C[C@H]1Oc2c(NS(=O)(=O)c3c(C)noc3C)cccc2C(=O)N([C@H](C)CO)C[C@H]1C | 2 | -10 | nt
Cn1c(SCC(=O)Nc2ccc(Oc3ccc(Cl)cc3)cc2)nnc1-c1ccccc1O | nt | 28 | 4
CC(=O)c1cccc(NC(=O)C(C)N2C(=O)c3ccccc3C2=O)c1 (stereo not given) | nt | 29 | -2
C[C@@H]1CN([C@H](C)CO)C(=O)c2cccc(NC(=O)CCCCCC(=O)Nc3ccccc3N)c2O[C@@H]1CN(C)S(=O)(=O)c1ccc(F)cc1 | -1 | 72 | nt
C[C@H](CO)N1C[C@H](C)[C@H](CN(C)C(=O)Nc2ccc(C(F)(F)F)cc2)Oc2c(NS(=O)(=O)c3ccc(F)cc3)cccc2C1=O | -4 | 84* | nt
C[C@@H]1CN([C@H](C)CO)C(=O)c2cccc(NC(=O)Nc3ccc4c(c3)OCO4)c2O[C@@H]1CN(C)Cc1ccc(-c2ccccc2)cc1 | -2 | 94* | nt
C[C@@H]1CN([C@@H](C)CO)C(=O)c2cccc(NC(=O)Nc3ccc(F)cc3)c2O[C@H]1CN(C)Cc1ccccc1 | -6 | 102* | nt
C[C@@H]1CN([C@@H](C)CO)C(=O)c2cc(NC(=O)Cc3cn(C)c4ccccc34)ccc2O[C@H]1CN(C)Cc1ccncc1 | -3 | 109* | nt
COc1ccc(NC(=O)Nc2ccc3c(c2)C(=O)N([C@H](C)CO)C[C@@H](C)[C@H](CN(C)Cc2ccc(-c4ccccc4)cc2)O3)cc1 | -3 | 119* | nt
C[C@H]1CN([C@@H](C)CO)C(=O)Cc2cc(NS(=O)(=O)c3ccc(F)cc3)ccc2O[C@H]1CN(C)S(=O)(=O)c1ccc(Cl)cc1 | 0 | 3 | -4
COc1ccc(NC(=O)Nc2ccc3c(c2)CC(=O)N([C@H](C)CO)C[C@H](C)[C@H](CN(C)S(=O)(=O)c2ccc(F)cc2)O3)cc1 | nt | 126* | nt
Cc1noc(C)c1S(=O)(=O)Nc1ccc2c(c1)CC(=O)N([C@@H](C)CO)C[C@H](C)[C@H](CN(C)S(C)(=O)=O)O2 | 0 | 24 | -1
SMILES | PD-1 reversal | NOMO-1 viab | STK33 kin inh
O=C1NCc2c1c1c3ccccc3[nH]c1c1[nH]c3ccccc3c21 | -4 | 97* | 64*
C[C@@H]1CCCCO[C@H](CN(C)Cc2ccc(C(=O)Nc3ccccc3N)cc2)[C@@H](C)CN([C@H](C)CO)C(=O)c2cc(NS(=O)(=O)c3ccc(F)cc3)ccc2O1 | 0 | 128* | nt
Cc1nnc(SCC(=O)Nc2ccc(C#N)cc2)s1 | 2 | 3 | -4
COc1ccc([Si](C)(C)[C@H]2[C@H](CCn3cc(CCO)nn3)O[C@@]3(C(=O)N(Cc4ccc(N5CCC5=O)cc4)c4ccccc43)[C@@H]2C)cc1 | nt | nt | 19
Cc1ccc(S(=O)(=O)Nc2cccc3c2O[C@@H](CN(C)C)[C@@H](C)CN([C@@H](C)CO)C3=O)cc1 | 1 | 12 | nt
C[C@@H]1CN([C@@H](C)CO)C(=O)c2cc(NC(=O)Nc3ccc(F)cc3)ccc2O[C@H]1CN(C)Cc1ccc(Oc2ccccc2)cc1 | -2 | 61 | 5
C[C@H]1CN([C@@H](C)CO)C(=O)Cc2cc(NC(=O)Cc3ccccc3)ccc2O[C@H]1CN(C)Cc1ccc(-c2ccccc2)cc1 | -2 | 99* | 1
